Potency, activation and activity change, negative = inhibition data for 20 molecules are collected here from PubChem BioAssay (NCATS).

Experiment [1] deals with Rap guanine nucleotide exchange factor 3 (Homo sapiens) (UniProt O95398). Briefly: Confirmatory qHTS for antagonist of cAMP-regulated guanine nucleotide exchange factor 3 (EPAC1) (AID 1645880). Note: nearly all actives have a fitted effect of over 55% in size. Note: potency is the fitted concentration of half-maximal effect. The essentials:
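Nucleotide exchange uses 100 nM EPAC1, 250 nM RAP1B-BODIPY-GDP and 50 uM GDP, with compounds in a concentration-titration series. After 5 min at room temperature, fluorescence (480 nm ex/540 nm em) is read every 5 min for 30 min. Data are normalized to control ATA and DMSO.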

The target is the same in experiment [2]. Put plainly: Confirmatory qHTS for agonist of cAMP-regulated guanine nucleotide exchange factor 3 (EPAC1) (AID 1645881).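 For activation: EPAC1 catalysed release of BODIPY-GDP from Rap1B seen as fluorescence loss; 100% = effect of cAMP agonist control.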 Note: nearly all actives have a fitted effect of over 75% in size. Note: potency is the fitted concentration of half-maximal effect.
The target of experiment [3] is Rap guanine nucleotide exchange factor 4 (Homo sapiens) (UniProt Q8WZA2). Briefly: Confirmatory qHTS for agonist of cAMP-regulated guanine nucleotide exchange factor 4 (EPAC2) (AID 1645884). For activation: % is set by controls: 0 for no effect and ±100 for the full control effect.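 Note: nucleotide exchange releases bodipy-GDP from Rap1 and this lowers its fluorescence; nearly all actives have a fitted effect of over 65% in size.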 Note: potency is the fitted concentration of half-maximal effect. A general note: In qHTS, concentration-response curves come from the screen itself.
Rap guanine nucleotide exchange factor 4 (Homo sapiens), sequence (Q8WZA2 whole entry, looked up): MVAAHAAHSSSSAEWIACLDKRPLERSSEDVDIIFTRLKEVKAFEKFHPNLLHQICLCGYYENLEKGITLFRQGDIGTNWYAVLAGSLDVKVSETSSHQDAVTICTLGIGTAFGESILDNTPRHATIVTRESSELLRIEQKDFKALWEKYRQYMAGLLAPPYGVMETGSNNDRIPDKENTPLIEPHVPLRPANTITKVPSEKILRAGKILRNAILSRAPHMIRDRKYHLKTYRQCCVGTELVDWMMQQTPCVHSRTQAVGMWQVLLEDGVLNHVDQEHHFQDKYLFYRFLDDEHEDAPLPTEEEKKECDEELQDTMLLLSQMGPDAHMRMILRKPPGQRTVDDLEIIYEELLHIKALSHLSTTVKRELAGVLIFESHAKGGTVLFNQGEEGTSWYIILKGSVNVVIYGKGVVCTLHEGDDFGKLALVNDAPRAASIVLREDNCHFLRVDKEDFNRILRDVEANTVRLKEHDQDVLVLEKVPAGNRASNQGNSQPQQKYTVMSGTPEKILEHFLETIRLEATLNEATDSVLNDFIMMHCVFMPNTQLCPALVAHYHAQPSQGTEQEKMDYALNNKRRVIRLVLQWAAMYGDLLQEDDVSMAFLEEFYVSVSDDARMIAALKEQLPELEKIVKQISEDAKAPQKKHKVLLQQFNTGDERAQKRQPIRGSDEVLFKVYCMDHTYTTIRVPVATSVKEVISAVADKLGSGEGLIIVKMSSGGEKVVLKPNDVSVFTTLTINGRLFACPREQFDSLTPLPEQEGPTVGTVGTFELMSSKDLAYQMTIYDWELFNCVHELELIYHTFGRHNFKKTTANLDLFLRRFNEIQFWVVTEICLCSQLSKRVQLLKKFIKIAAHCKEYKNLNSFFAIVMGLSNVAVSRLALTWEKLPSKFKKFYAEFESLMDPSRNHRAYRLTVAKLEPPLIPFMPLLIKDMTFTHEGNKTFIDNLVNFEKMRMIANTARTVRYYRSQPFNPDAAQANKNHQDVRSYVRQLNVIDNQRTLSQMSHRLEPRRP
For experiment [4] the target is unchanged. Put plainly: Confirmatory qHTS for antagonist of cAMP-regulated guanine nucleotide exchange factor 4 (EPAC2) (AID 1645885). For activity change, negative = inhibition: % is set by controls: 0 for no effect and ±100 for the full control effect. Note: nearly all actives have a fitted effect of over 25% in size. Note: potency is the fitted concentration of half-maximal effect.
Experiment [5] addresses Rap guanine nucleotide exchange factor 3 (Homo sapiens) (UniProt O95398). Put plainly: Counterscreen qHTS for antagonist of cAMP-regulated guanine nucleotide exchange factor 3 (EPAC1) (AID 1645888).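 Note: fluorescence loss as bound BODIPY-GDP is released from Rap1B; % of control where 0% means no effect.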 The procedure, abridged:
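Rap1B-BODIPY-GDP 250 nM + GDP 50 uM; cpds 7-pt, final 9.74 nM–152 uM (activator mode) or from 7.32 nM upwards (inhibitor mode); RT; FI 480/540 nm at 5 and 30 min, then ± cAMP, reread.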
A general note: The purpose of a counterscreen is to sort out artefacts and off-target activity.

SMILES strings stand for the structures. Inconclusive results are not listed. A number with no mark means an inactive call. Calls of active or inactive are those of the source. Calls come from the whole dose curve; as a rule, active = well fitted curve in the direction sought with a large enough effect; inconclusive = small, poorly fitted or top-dose-only effect, or another doubt; inactive = no such curve, though single readings can be large; an effect the other way counts as inactive or inconclusive.

Rap guanine nucleotide exchange factor 3 (Homo sapiens), sequence (O95398 whole entry, looked up): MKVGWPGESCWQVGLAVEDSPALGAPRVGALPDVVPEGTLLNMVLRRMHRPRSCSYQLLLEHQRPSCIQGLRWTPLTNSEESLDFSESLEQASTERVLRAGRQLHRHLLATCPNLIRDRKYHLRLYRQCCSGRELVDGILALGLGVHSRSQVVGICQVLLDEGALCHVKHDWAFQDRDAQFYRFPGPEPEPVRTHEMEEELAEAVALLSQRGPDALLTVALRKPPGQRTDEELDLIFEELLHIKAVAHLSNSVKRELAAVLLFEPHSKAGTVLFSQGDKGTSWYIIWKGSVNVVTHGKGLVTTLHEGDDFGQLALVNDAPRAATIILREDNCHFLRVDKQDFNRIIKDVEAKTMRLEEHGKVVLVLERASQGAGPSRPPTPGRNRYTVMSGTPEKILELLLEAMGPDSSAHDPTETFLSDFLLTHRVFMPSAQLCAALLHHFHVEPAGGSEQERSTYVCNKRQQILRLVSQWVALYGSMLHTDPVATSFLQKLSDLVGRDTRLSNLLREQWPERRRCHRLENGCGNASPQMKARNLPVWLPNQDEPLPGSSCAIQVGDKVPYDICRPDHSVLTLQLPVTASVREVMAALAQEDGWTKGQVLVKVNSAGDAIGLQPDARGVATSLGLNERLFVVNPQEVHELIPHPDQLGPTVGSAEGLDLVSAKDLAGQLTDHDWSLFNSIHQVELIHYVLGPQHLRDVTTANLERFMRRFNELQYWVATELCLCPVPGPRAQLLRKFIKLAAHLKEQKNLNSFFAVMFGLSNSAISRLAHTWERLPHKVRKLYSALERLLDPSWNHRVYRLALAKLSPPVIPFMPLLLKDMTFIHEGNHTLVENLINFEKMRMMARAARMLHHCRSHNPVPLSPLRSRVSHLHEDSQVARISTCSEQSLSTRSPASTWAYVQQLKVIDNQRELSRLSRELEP

Turning to `COc1cc(/C=C/C(=O)OCC(=O)Nc2oc(C)c3c(C)n[nH]c(=O)c23)ccc1OC(F)F`, the Potency entry in experiment [1], in experiment [2], in experiment [3], in experiment [4] and in experiment [5] was “inactive” throughout.
Take `Cc1ccc(C)n1-c1c(C(=O)NCCC(C)C)sc2ncccc12`: the Potency entry in experiment [1], in experiment [2], in experiment [3], in experiment [4] and in experiment [5] was “inactive” throughout.
For the molecule `CCN(CC)S(=O)(=O)c1cccc(-c2nnc(SCC(N)=O)n2C)c1`, the Potency result in experiment [1], in experiment [2], in experiment [3], in experiment [4] and in experiment [5] was “inactive” each time.
In the case of `Cc1cc(N)c2cc(NC(=O)/C=C/c3ccccc3Cl)ccc2n1`, the Potency in experiment [1] was 37.9 µM (active); in experiment [2], 100 µM (active); in experiment [3], 56.2 µM (active). The Potency result in experiment [4] and in experiment [5] was “inactive” each time.
For the molecule `CC(C)CC1C(=O)N(Cc2cn(CCC3OCCO3)nn2)CCS(=O)(=O)N1Cc1ccc(-c2ccc(F)cc2)cc1` (stereo not given), the Potency result in experiment [1] and in experiment [2] was “inactive” throughout. Also, the activation in experiment [3] was 7.64% [at 17.1 µM, percent relative to cAMP agonist control]. Moreover, the Potency in experiment [4] was 4.26 µM (active). For the same molecule, in experiment [5], the activity change, negative = inhibition was -16% [at 30.8 µM].
Turning to `COc1cccc(OC)c1OC(=O)/C=C/c1ccc(C)o1`, the Potency result in experiment [1], in experiment [2] and in experiment [4] was “inactive” in each case. The activation in experiment [3] is -0.917% [at 17.1 µM, percent relative to cAMP agonist control]. Also, the activity change, negative = inhibition in experiment [5] was -18.3% [at 30.8 µM].
For the molecule `Cc1cc(C)cc(NC(=O)N2CCC(CN3CCc4ccccc4C3)CC2)c1`, the Potency result in experiment [1], in experiment [2], in experiment [3], in experiment [4] and in experiment [5] was “inactive” throughout.
In the case of `COc1ccc(N(C)S(=O)(=O)c2cccc3nsnc23)cc1`, the Potency result in experiment [1], in experiment [2], in experiment [3], in experiment [4] and in experiment [5] was “inactive” throughout.
As for `Cc1cn2c(=O)cc(COC(=O)c3ccc(NC(=O)C(C)Oc4ccccc4)cc3)nc2s1` (stereo not given), the Potency entry in experiment [1], in experiment [2], in experiment [3], in experiment [4] and in experiment [5] was “inactive” in each case.
Regarding `COc1ccc2oc(C(=O)CCC(=O)O)c(N)c2c1`, the Potency result in experiment [1], in experiment [2] and in experiment [4] was “inactive” in each case. In addition, in experiment [3], the activation is 0% [at 17.1 µM, percent relative to cAMP agonist control]. Further, the activity change, negative = inhibition in experiment [5] was 3.66% [at 30.8 µM].
As for `COc1ccc(C(=O)Nc2ccc(-c3cc4ccccc4oc3=O)c(C)c2)cc1Br`, the Potency entry in experiment [1], in experiment [2], in experiment [3], in experiment [4] and in experiment [5] was “inactive” in each case.
In the case of `O=C(O)c1ccc(S(=O)(=O)/N=C2\C=C(Nc3ccccc3F)C(=O)c3ccccc32)cc1`, the Potency in experiment [1] was 30.1 µM (active). The Potency entry in experiment [2], in experiment [3], in experiment [4] and in experiment [5] was “inactive” in each case.
As to `OC[C@H]1O[C@H](OCCc2ccc(O)cc2)[C@H](O)[C@@H](O)[C@@H]1O`, the Potency entry in experiment [1], in experiment [2], in experiment [3], in experiment [4] and in experiment [5] was “inactive” throughout.
For the molecule `COC(=O)c1ccc2nc(C3CCCCC3)c(Cc3cccc(F)c3)n2c1`, the Potency result in experiment [1], in experiment [2], in experiment [3], in experiment [4] and in experiment [5] was “inactive” throughout.
`C=CCn1c(-c2ccc(S(=O)(=O)N3CCOCC3)cc2)csc1=Nc1ccccc1`: the Potency result in experiment [1], in experiment [2], in experiment [3], in experiment [4] and in experiment [5] was “inactive” throughout.
Take `CCOC(=O)C1CCCCN1C(=O)c1oc2c(Cl)cc(C)cc2c1C` (stereo not given): the Potency entry in experiment [1], in experiment [2], in experiment [3], in experiment [4] and in experiment [5] was “inactive” in each case.
On to `N#CCC(=O)Nc1sc2c(c1C(N)=O)CCCC2`, for which the Potency result in experiment [1], in experiment [2] and in experiment [4] was “inactive” in each case. Besides, in experiment [3], the activation is 10.1% [at 17.1 µM, percent relative to cAMP agonist control]. For the same molecule, the activity change, negative = inhibition in experiment [5] was -6.4% [at 30.8 µM].
As for `Cc1nc2cc(NC(=O)CCS(=O)(=O)c3ccccc3)ccc2s1`, the Potency entry in experiment [1], in experiment [2] and in experiment [4] was “inactive” throughout. Also, the activation in experiment [3] was -6.47% [at 17.1 µM, percent relative to cAMP agonist control]. Moreover, the activity change, negative = inhibition in experiment [5] was -11.5% [at 30.8 µM].
On to `O=C1C=CC(=O)c2c(O)c(N3CCN(CCOCCO)CC3)c(Br)c(O)c21`, for which, in experiment [1], the Potency was 9.53 µM (active). In addition, the Potency result in experiment [2], in experiment [3], in experiment [4] and in experiment [5] was “inactive” each time.
For the molecule `CCOC(=O)C(C)n1cnc2c(nnn2-c2cccc(Cl)c2)c1=O` (stereo not given), the Potency entry in experiment [1], in experiment [2] and in experiment [4] was “inactive” each time. In experiment [3], the activation was 0% [at 17.1 µM, percent relative to cAMP agonist control]. Besides, the activity change, negative = inhibition in experiment [5] is -28.5% [at 30.8 µM].
